Unmarked numbers belong to inactive results. For some of these results: Entries with a potency or affinity are not part of this list. Active and inactive are the calls of the source. Unless noted, no rule for the calls is given here.
Assays:
[1] = antimalarial activity against Dd2 strain (AID 2302;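 active = growth inhibition above 50% at the single 2 µM test dose, taken to imply half-maximal potency below 2 µM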;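 also: 0% = DMSO untreated growth and 100% = chloroquine plus artemisinin killed control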); conditions: P. falciparum Dd2 in RBCs, LDH growth readout, 72 h; at 2 µM; stronger effect = higher value
[2] = human hepatoma cell viability loss – ATP luminescence, cytotoxicity control for P. falciparum antimalarial project, primary screen (AID 2303;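 active = inhibition above 50%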;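 also: 0% = DMSO wells and 100% = digitonin-killed cells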); conditions: HepG2 viability, 24-48 h, at 10 µM, stronger effect = higher value
[3] = biological target: L-lactate dehydrogenase (Plasmodium falciparum (isolate CDC / Honduras)) (UniProt Q27743); test: PfLDH activity inhibition – cell lysate, 3D7 strain, counter-screen for P. falciparum growth inhibition project (AID 2304);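 also: 0% = vehicle and 100% = reference inhibitor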; conditions: P. falciparum 3D7 crude extract, LDH APAD/NBT absorbance; at 2 µM; stronger effect = higher value
[4] = inhibition of 3D7 malaria parasite growth – strain 3D7 (AID 2306);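 also: 0% = DMSO wells and 100% = chloroquine plus artemisinin control wells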; conditions: P. falciparum 3D7 erythrocytic growth, LDH absorbance, 72 h; at 2 µM; stronger effect = higher value
[5] = biological target: Calcium-dependent protein kinase 1 (Plasmodium falciparum (isolate 3D7)) (UniProt P62344); test: PfCDPK1 kinase inhibitors, biochemical, TCAMS library (AID 1159585; cut-off not given, nearly all actives have IC50 up to about 0.98 µM;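 also: inhibitors leave more ATP so luminescence rises with inhibition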); conditions: recombinant PfCDPK1, Kinase-Glo ATP depletion luminescence
[6] = biological target: Plasmodium falciparum protein kinase 6 (PK6, PF3D7_1337100) (UniProt Q8IDW1); test: PfPK6 kinase inhibitors, biochemical, TCAMS library (AID 1159586); conditions: recombinant PfPK6, Kinase-Glo ATP depletion luminescence
[7] = biological target: Protein kinase 7 (PK7), Plasmodium falciparum 3D7 (PF3D7_0213400) (UniProt Q7YTF7); test: inhibition of Plasmodium PK7 catalytic activity – biochemical, TCAMS antimalarial set, Kinase-Glo luminescence (AID 1159587); conditions: recombinant PfPK7, Kinase-Glo ATP depletion luminescence
[8] = biological target: Calcium-dependent protein kinase 4 (Plasmodium falciparum (isolate 3D7)) (UniProt Q8IBS5); test: PfCDPK4 kinase inhibitors, biochemical, TCAMS library (AID 1159588; cut-off not given, nearly all actives have IC50 up to about 0.91 µM); conditions: recombinant PfCDPK4, Kinase-Glo ATP depletion luminescence
Chain of Calcium-dependent protein kinase 4 (Plasmodium falciparum (isolate 3D7)) (Q8IBS5 whole entry, looked up): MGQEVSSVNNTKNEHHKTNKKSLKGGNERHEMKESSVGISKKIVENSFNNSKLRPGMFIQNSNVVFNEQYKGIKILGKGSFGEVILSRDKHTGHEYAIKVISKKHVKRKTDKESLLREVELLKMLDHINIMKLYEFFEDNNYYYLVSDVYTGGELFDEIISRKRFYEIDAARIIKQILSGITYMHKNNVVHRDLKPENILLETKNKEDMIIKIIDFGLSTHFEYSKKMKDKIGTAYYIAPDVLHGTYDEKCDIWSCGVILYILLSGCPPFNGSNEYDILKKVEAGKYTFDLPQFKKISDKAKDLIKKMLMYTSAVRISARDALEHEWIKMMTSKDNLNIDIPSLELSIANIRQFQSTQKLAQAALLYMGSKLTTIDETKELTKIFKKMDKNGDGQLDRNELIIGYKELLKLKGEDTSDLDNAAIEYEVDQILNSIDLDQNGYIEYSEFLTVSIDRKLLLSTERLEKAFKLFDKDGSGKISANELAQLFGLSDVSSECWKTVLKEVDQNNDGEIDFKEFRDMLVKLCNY

Chain of Plasmodium falciparum protein kinase 6 (PK6, PF3D7_1337100) (Q8IDW1 1-305): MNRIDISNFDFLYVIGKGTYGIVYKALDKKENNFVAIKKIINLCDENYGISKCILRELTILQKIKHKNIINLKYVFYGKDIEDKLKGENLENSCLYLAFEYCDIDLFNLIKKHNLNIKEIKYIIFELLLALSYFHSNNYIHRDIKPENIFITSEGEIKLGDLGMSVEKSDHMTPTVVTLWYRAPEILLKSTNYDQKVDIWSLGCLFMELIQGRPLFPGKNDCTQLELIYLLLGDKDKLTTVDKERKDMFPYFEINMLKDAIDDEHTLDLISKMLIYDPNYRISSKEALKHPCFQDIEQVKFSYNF
Chain of L-lactate dehydrogenase (Plasmodium falciparum (isolate CDC / Honduras)) (Q27743 whole entry, looked up): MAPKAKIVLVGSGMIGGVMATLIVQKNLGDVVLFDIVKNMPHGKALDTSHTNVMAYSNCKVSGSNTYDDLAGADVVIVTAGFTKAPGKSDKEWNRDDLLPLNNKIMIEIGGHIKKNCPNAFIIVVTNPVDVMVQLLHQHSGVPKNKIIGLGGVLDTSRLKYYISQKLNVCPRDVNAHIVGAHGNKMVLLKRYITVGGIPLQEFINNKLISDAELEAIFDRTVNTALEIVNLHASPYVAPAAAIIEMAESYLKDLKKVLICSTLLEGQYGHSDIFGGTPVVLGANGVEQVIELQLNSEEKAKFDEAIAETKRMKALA
Chain of Protein kinase 7 (PK7), Plasmodium falciparum 3D7 (PF3D7_0213400) (Q7YTF7 1-343): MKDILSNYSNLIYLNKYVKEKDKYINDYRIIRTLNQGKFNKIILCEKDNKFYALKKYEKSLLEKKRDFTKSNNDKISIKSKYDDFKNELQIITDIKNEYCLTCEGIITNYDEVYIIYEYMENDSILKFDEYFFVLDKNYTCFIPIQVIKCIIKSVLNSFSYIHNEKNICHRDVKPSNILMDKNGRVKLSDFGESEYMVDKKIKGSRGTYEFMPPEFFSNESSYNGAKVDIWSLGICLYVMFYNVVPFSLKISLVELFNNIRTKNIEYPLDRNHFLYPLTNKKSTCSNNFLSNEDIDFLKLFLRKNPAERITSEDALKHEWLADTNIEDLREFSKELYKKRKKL
Chain of Calcium-dependent protein kinase 1 (Plasmodium falciparum (isolate 3D7)) (P62344 whole entry, looked up): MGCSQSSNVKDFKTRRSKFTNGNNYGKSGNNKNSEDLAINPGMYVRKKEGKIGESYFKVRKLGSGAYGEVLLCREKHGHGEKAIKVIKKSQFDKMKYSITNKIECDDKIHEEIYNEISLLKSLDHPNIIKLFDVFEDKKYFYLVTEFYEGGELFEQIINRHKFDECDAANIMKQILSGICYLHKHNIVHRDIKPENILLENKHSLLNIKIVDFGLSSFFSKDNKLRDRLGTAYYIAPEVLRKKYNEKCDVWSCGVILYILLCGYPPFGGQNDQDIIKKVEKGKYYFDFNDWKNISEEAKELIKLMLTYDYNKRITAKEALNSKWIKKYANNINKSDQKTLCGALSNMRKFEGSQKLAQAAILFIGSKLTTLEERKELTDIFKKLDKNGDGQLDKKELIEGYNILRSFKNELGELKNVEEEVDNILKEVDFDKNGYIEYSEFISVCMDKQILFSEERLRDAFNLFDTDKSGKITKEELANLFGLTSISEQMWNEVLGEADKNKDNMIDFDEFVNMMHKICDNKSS

Row | SMILES | growth inhibition [1] | inhibition [2] | inhibition [3] [%] | growth inhibition [4] | outcome [5] | outcome [6] | outcome [7] | outcome [8]
1 | Cc1cc(NC(=O)Nc2ccc(N(C)C)cc2)c2cc(Cl)ccc2n1 | 50% (active) | -4% | 3 | 100% (active) | inactive | inactive | inactive | inactive
2 | Oc1ccccc1CCNC1CCc2ccccc2C1 (stereo not drawn) | 95% (active) | -4% | 4 | 96% (active) | inactive | inactive | inactive | inactive
3 | COc1ccc2nccc([C@@H](O)CN3CCC(NCCOc4cccc(C(F)(F)F)c4Cl)CC3)c2c1 | 98% (active) | 13% | -3 | 100% (active) | inactive | inactive | inactive | inactive
4 | COc1ccc2c(NN=Cc3ccc([N+](=O)[O-])cc3)ccnc2c1 | 98% (active) | -1% | -1 | 100% (active) | inactive | inactive | inactive | inactive
5 | CCCC(CNCc1cccc(I)c1)CNc1cc(=O)c2ccccc2[nH]1 (stereo not drawn) | 96% (active) | -3% | 7 | 100% (active) | inactive | inactive | inactive | inactive
6 | Cc1cc(C(F)(F)F)nn1-c1ccc(NC(=O)c2ccco2)cc1 | 93% (active) | 14% | -3 | 94% (active) | inactive | inactive | inactive | inactive
7 | O=C(NCC1COc2ccccc2O1)c1cnc2c(c1)nc(-c1cnc(-c3ccccc3)[nH]1)n2CCSCc1c(F)cccc1Cl (stereo not drawn) | 10% | 6% | 4 | 95% (active) | inactive | inactive | inactive | inactive
8 | Cc1ccc2c(OCCN3CCC(Cc4cc5c(cc4F)OCC(=O)N5)CC3)cc(F)cc2n1 | 71% (active) | 27% | 3 | 100% (active) | inactive | inactive | inactive | inactive
9 | Cc1cc(N[C@@H](CC(C)C)C(=O)Nc2ccccc2)nc(NCCc2ccc(F)cc2)n1 | 94% (active) | 8% | 4 | 101% (active) | inactive | inactive | inactive | inactive
10 | N#Cc1cccc(NC(=O)Nc2ccc3c(c2)CCN(C2CCC2)CC3)c1 | 26% | 22% | -3 | 91% (active) | inactive | inactive | inactive | inactive
11 | O=C(NCCN1Cc2ccccc2C1=O)c1ccc(Oc2ccc(C(=O)NCCN3Cc4ccccc4C3=O)cc2)cc1 | 95% (active) | 27% | -1 | 99% (active) | inactive | inactive | inactive | inactive
12 | OC1CCCN(Cc2cccc(-c3ccc(-c4nc5ccc(F)cc5[nH]4)cc3)c2)C1 (stereo not drawn) | 42% | 16% | -4 | 101% (active) | inactive | inactive | inactive | inactive
13 | Cc1cc(=O)c2cc(-c3ccc(OC(F)(F)F)cc3)ccc2[nH]1 | 95% (active) | -3% | 3 | 96% (active) | inactive | inactive | inactive | inactive
14 | CC(=O)N(Cc1ccc(CC(C)NCCc2cccc(Cl)c2)cc1)Cc1ccc(CC(C)NCCc2cccc(Cl)c2)cc1 (stereo not drawn) | 94% (active) | 98% (active) | -4 | 101% (active) | inactive | inactive | inactive | inactive
15 | C#C[C@H]1O[C@@H](n2cnc3c(Nc4cc(Br)cc(C(F)(F)F)c4)ncnc32)[C@H](O)[C@@H]1O | 56% (active) | 21% | 4 | 94% (active) | inactive | inactive | inactive | inactive
16 | Fc1cccc(COc2ccc(Nc3ncnc4sc(C#CCNC5CCC5)cc34)cc2Cl)c1 | 73% (active) | 15% | 9 | 100% (active) | inactive | inactive | inactive | inactive
17 | Cc1cc(NC(=O)c2cccs2)ccc1OC1CCN(Cc2ccccc2)CC1 | 91% (active) | 10% | 4 | 95% (active) | inactive | inactive | inactive | inactive
18 | c1ccc2c(NCCCCCCCNc3ccnc4ccccc34)ccnc2c1 | 94% (active) | 91% (active) | 1 | 101% (active) | inactive | inactive | inactive | inactive
19 | Cn1nc(-c2ccc(S(=O)(=O)N3CCC(CCN4CCC(c5c[nH]c6ccccc56)CC4)CC3)s2)cc1C(F)(F)F | 22% | 40% | 4 | 94% (active) | inactive | inactive | inactive | inactive
20 | Nc1c(Cl)cc(C(O)CNCCCCCCOCCc2ccc(O)cc2)cc1Cl (stereo not drawn) | 97% (active) | 13% | -3 | 97% (active) | inactive | inactive | inactive | inactive
21 | O=C(NCCc1ccccc1)N(Cc1cccc(-c2ccc(CNCc3ccc4c(c3)OCO4)cc2)c1)C1CCN(Cc2ccccc2)CC1 | 70% (active) | 11% | -2 | 94% (active) | inactive | inactive | inactive | inactive

Row | SMILES | growth inhibition [1] | inhibition [2] | inhibition [3] [%] | growth inhibition [4] | outcome [5] | outcome [6] | outcome [7] | outcome [8]
22 | COC(=O)c1ccc(Nc2nccc(Nc3ccc(Oc4ccccc4)cc3)n2)cc1 | 15% | -10% | 7 | 93% (active) | inactive | inactive | inactive | inactive
23 | CCNc1cc(C)nc(Nc2ccc(C)cc2)n1 | 85% (active) | 12% | 3 | 102% (active) | inactive | inactive | inactive | inactive
24 | COc1ccc2ncc(F)c(CCN3CCC4(CC3)COC(c3cc5c(cn3)OCCO5)=N4)c2n1 | 83% (active) | 79% (active) | 5 | 89% (active) | inactive | inactive | inactive | inactive
25 | CCN(CC)CCCC(C)Nc1cc(C)nc2cc(Cl)ccc12 (stereo not drawn) | 7% | 9% | 5 | 100% (active) | inactive | inactive | inactive | inactive
26 | Cc1ccc(C(=O)NCC2CCN(c3ccc(C(F)(F)F)cc3NC(=O)c3ccco3)CC2)cn1 | 73% (active) | 9% | 0 | 91% (active) | inactive | inactive | inactive | inactive
27 | Cn1nc(C(F)(F)F)c(-c2ccc(F)cc2)c1NC(=O)Nc1ccc(F)cc1F | 98% (active) | 11% | -2 | 100% (active) | inactive | inactive | inactive | inactive
28 | Cc1cccc2[nH]c(-c3ccc(-c4ccc(CNCc5ccc(CN)cc5)cc4)s3)nc12 | 85% (active) | 4% | -8 | 101% (active) | inactive | inactive | inactive | inactive
29 | CN1Cc2ccc(NS(=O)(=O)c3ccc(-c4ccoc4)cc3)cc2C1 | 2% | -3% | -2 | 97% (active) | inactive | inactive | inactive | inactive
30 | O=C(C=Cc1cn(-c2ccccc2)nc1-c1ccccc1)N1CCN(c2ccncc2)CC1 | 20% | 11% | 2 | 90% (active) | inactive | inactive | inactive | inactive
31 | O=C(NCC1CCC(CNCCCc2ccccc2)CC1)Nc1ccc(Cl)c(Cl)c1 (stereo not drawn) | 2% | 26% | -6 | 99% (active) | inactive | inactive | inactive | inactive
32 | C=Cc1sc(CNCCCNc2cc(=O)c3ccccc3[nH]2)c(C)c1Br | 35% | -5% | -6 | 94% (active) | inactive | inactive | inactive | inactive
33 | CC(C)CNC(=O)c1ccnc(-c2ccc(CNCCCc3ccccc3)cc2)c1 | 22% | 12% | -3 | 99% (active) | inactive | inactive | inactive | inactive
34 | NC1=NC2(CCCCC2)N(Cc2ccc(Cl)c(Cl)c2)C(N)=N1 | 76% (active) | 22% | -3 | 86% (active) | inactive | inactive | inactive | inactive
35 | Fc1ccc(C=NNc2ccnc3ccc(C(F)(F)F)cc23)cc1 | 6% | 22% | 4 | 90% (active) | inactive | inactive | inactive | inactive
36 | O=C(N[C@H](Cc1ccc(Cl)cc1)C(=O)N1CCN(c2ccnc3cc(Cl)ccc23)CC1)[C@H]1Cc2ccccc2CN1 | 41% | 16% | 5 | 85% (active) | inactive | inactive | inactive | inactive
37 | OC(CNC1CCCCC1)Cn1c2ccc(Br)cc2c2cc(Br)ccc21 (stereo not drawn) | 100% (active) | 10% | 3 | 98% (active) | inactive | inactive | inactive | inactive
38 | CCn1cc(CN2C(=O)C(c3ccccc3)(c3ccccc3)N=C2N)cn1 | 60% (active) | 7% | -2 | 95% (active) | inactive | inactive | inactive | inactive
39 | COc1ccc2c(c1)S(=O)(=O)N=C(N1CCCC1c1ccc(Cl)c(Cl)c1)N2C (stereo not drawn) | 19% | -2% | 0 | 89% (active) | inactive | inactive | inactive | inactive
40 | CC1(C)N=C(N)N=C(N)N1OCCCCCCOc1ccc(Cl)c2ccccc12 | 94% (active) | 62% (active) | 1 | 91% (active) | inactive | inactive | inactive | inactive
41 | COCCNC(=O)c1ccc(OC2CCN(Cc3ccc(F)c(F)c3)CC2)c(Cl)c1 | 73% (active) | 8% | -2 | 88% (active) | inactive | inactive | inactive | inactive

Source: PubChem BioAssay
